About 840 (25%) of roughly 3,400 compounds were called active. Not shown: some 11% with an inconclusive outcome. A selection follows. Potency and affinity values are given separately. A number with no mark means an inactive call.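 How the source made its calls: active means fitted half-maximal concentration of signal decrease at or below twice the sample's top tested concentration; inconclusive means flat curve between -70 and -30 percent, or poor fit; inactive means flat within 30 percent, signal rise, or potency above limit.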

The nature of this experiment: T. gondii growth inhibition with IFN-gamma, dose response, cell-based, ME49Luc, HeLa, luciferase, 72 h (AID 1259418). To be noted: T. gondii ME49Luc in IFN-y HeLa, stronger effect = lower value, -100% = high-dose IFN-γ control wells; at 19.5 µM unless noted.
Consider `CCOc1cccc(-c2noc(-c3nnn(Cc4nc(-c5ccccc5)oc4C)c3C)n2)c1`, for which the max activity was 8.01%.
For the molecule `COc1ccc(-c2nc3c(s2)CN(S(=O)(=O)c2cccc(Cl)c2)CC3)cc1`, the max activity is -9.33% [at 2.6 µM].
Consider `COc1ccc(-c2nc(Cn3nnc(-c4nc(-c5ccccc5Cl)no4)c3C)c(C)o2)cc1`, for which the max activity is -7.3% [at 1.35 µM].
Turning to `CCCCc1ccc(Nc2ncnc3c2cnn3-c2ccccc2)cc1`, the max activity is -7.99% [at 0.68 µM].
On to `COc1ccc(NC(=O)CN2CCC3(CC2)N=C(c2ccc(F)cc2)C(=O)N3)cc1Cl`, for which the max activity is -24% [at 0.16 µM].
Next, `CCc1nc(OCC(=O)Nc2ccccc2CC)c2ccccc2n1`: 28.5%; `O=C(CC1CCCC1)Nc1ccc2c(c1)CCC(=O)N2`: 12.2%; `Cc1oc(-c2cccc(Cl)c2)nc1Cn1nnc(-c2nc(-c3ccccn3)no2)c1C`: -10.2% [at 5 µM].
As for `COc1ccc(-c2ccc(C3[C@@H]4CN(C(=O)c5cnccn5)C[C@H]3N4)cc2)cc1` (stereo partly specified), the max activity was 10.5% [at 10 µM].
With `COc1ccccc1-c1ccc(C2[C@@H]3CN(C(=O)c4ccncc4)C[C@H]2N3)cc1` (stereo partly specified) the figure was 32.2%.
With `COc1ccc(C(=O)N2CCC3(CC2)Nc2cc(F)ccc2-n2cccc23)cc1` the figure was -22% [at 0.16 µM]; with `CCOC(=O)CSc1nc(NCc2ccc(OC)cc2)c2ccccc2n1`, 20.1% [at 10 µM]; with `Cc1ccc2c(c1C)-n1cccc1C1(CCN(C(=O)Cc3ccc(F)cc3)CC1)N2`, 11.4% [at 0.68 µM].
Take `O=C(Nc1cncc(-c2nc3ccccc3o2)c1)c1cccc(Cl)c1`: the max activity was 14.2% [at 0.16 µM].
For the molecule `COc1ccc(S(=O)(=O)N2CCCCN3[C@H](C2)[C@@H](c2ccc(C#CCC(C)C)cc2)[C@@H]3CO)cc1`, the max activity is 177% [at 10 µM].
Consider `Cc1cccc(NC(=O)N2CCc3nc(-c4ccccc4)sc3C2)c1`, for which the max activity was -11.3% [at 0.35 µM].
On to `CCOc1ccc(CC(=O)Nc2ccc(-c3nc(-c4ccccc4)co3)cc2)cc1OCC`, for which the max activity was 30.5% [at 10 µM].
Turning to `Cc1ccc(NC(=O)CN2CCC3(CC2)N=C(c2ccc(F)cc2)C(=O)N3)cc1C`, the max activity is -13.8% [at 1.35 µM].
As for `COc1ccccc1-c1nc(Cn2nnc(-c3nc(-c4ccc(C(F)(F)F)cc4)no3)c2C)c(C)o1`, the max activity was 8.9%.
For `COc1cccc(NC(=O)Nc2ccc(-c3nc(-c4ccccc4)co3)cc2)c1`, the max activity was 66.2%.
With `C=CCO[C@@H]1CCN(c2cc(OC)ncn2)[C@H]1Cc1cnn(C)c1` the figure was 25.2%; with `CC=Cc1ccc2n(c1=O)C[C@H]1[C@H](CO)[C@@H](C(=O)Nc3ccc(-c4ccccc4)cc3)[C@@H]2N1C(=O)CC` (mixture of isomers), 25.5%.
Consider `COc1ccc(CCNc2nc(SCc3cccc(F)c3)nc3ccccc23)cc1OC`, for which the max activity was 12% [at 5 µM].
Next, `Clc1ccc(CSc2nc(NCCc3ccccc3)c3ccccc3n2)cc1`: 29.6% [at 2.6 µM]; `COc1ccc(CNc2nc(SCc3ccccc3Cl)nc3ccccc23)cc1`: 17.2%; `Clc1ccc(CNc2nc(SCc3ccc(Cl)cc3)nc3ccccc23)cc1`: 7.58% [at 2.6 µM].
With `Clc1cccc(CSc2nc(NCCc3ccccc3)c3ccccc3n2)c1` the figure was -7.56% [at 0.16 µM].
With `Clc1ccc(CSc2nc(NCc3ccccc3)c3ccccc3n2)cc1` the figure was 30.6% [at 2.6 µM]; with `Cc1cccc(-c2nc(Cn3nnc(-c4nc(-c5ccc(Cl)cc5)no4)c3C)c(C)o2)c1`, 25.6%.
On to `O=C(NCCc1csc(-c2ccccc2)n1)C1CCN(C(=O)CCc2ccccc2)CC1`, for which the max activity was -11.1%.
Next, `CCCCC[C@H](CC(=O)NO)C(=O)N[C@H](C(=O)N1CCC[C@H]1CO)C(C)C`: 15.6%; `CCOc1ccccc1-c1nc(Cn2c(=O)c3c(C)cc(C)nc3n(-c3ccccc3)c2=O)c(C)o1`: 5.33% [at 0.16 µM].
Next, `CC[C@H](C(=O)N1CCCC[C@H]1C(=O)O[C@H](CCc1ccc(OC)c(OC)c1)c1cccc(OCC(=O)NCCNC(=O)COc2cccc([C@@H](CCc3ccc(OC)c(OC)c3)OC(=O)[C@@H]3CCCCN3C(=O)[C@@H](CC)c3cc(OC)c(OC)c(OC)c3)c2)c1)c1cc(OC)c(OC)c(OC)c1`: -14% [at 5 µM]; `Cc1ccc(C)c(-c2coc(-c3ccc(NC(=O)NC4CCCCC4)cc3)n2)c1`: 6.93% [at 0.16 µM]; `N#Cc1cccc(-c2ccc3c(c2)[C@H]2[C@H](CCN2Cc2ccc4c(c2)OCO4)[C@@H](CO)N3)c1`: 21.2% [at 10 µM].
Consider `N#Cc1cccc(-c2ccc3c(c2)[C@H]2[C@H](CCN2Cc2ccc4c(c2)OCO4)[C@H](CO)N3)c1`, for which the max activity is 17.9% [at 10 µM].
Turning to `C/C=C/c1ccc([C@H]2[C@H]3CN(C(=O)Nc4cccc(OC)c4)CC(=O)N3[C@H]2CO)cc1`, the max activity was -12% [at 21 µM].
Next, `C/C=C/c1ccc([C@@H]2[C@@H](CO)N3C(=O)CN(C(=O)Nc4cccc(OC)c4)C[C@@H]23)cc1`: 27% [at 10 µM].
Next, `CCCC#Cc1ccc([C@@H]2[C@H]3CN(C(=O)Nc4cccc(F)c4)CC(=O)N3[C@H]2CO)cc1`: 7.32% [at 0.16 µM]; `CC(C)CC(=O)N1CCC(C(=O)NCCc2csc(-c3cccs3)n2)CC1`: 7.82%; `Cc1ccc(C)c(-c2coc(-c3ccc(NC(=O)Nc4ccc5c(c4)OCO5)cc3)n2)c1`: 81.1%.
Turning to `CCc1nc(OCC(=O)Nc2cccc(C)c2)c2ccccc2n1`, the max activity is -9.62% [at 1.35 µM].
Consider `Cc1cccc(OCC(=O)N2CSC[C@@H]2C(=O)NCCc2csc(-c3ccccc3)n2)c1`, for which the max activity was -20.7% [at 0.68 µM].
Consider `Cc1ccc2c(c1C)-n1cccc1C1(CCN(C(=O)c3c(F)cccc3F)CC1)N2`, for which the max activity is -8.13% [at 0.16 µM].
In the case of `NC(=O)C1(N2CCCCC2)CCN(c2ncc(NC(=O)c3cccs3)cc2C(=O)O)CC1`, the max activity is 8.78% [at 0.16 µM].
With `CSc1cccc(NC(=O)Nc2ccc(-c3nc(-c4ccc(C)cc4)co3)cc2)c1` the figure was 26.9%; with `O=C(Cn1c(=O)c(S(=O)(=O)c2ccccc2)cc2ccccc21)NC1CCCCC1`, 2.73%; with `Fc1ccc(CSc2nc(NCc3ccco3)c3ccccc3n2)cc1`, -10.7% [at 2.6 µM].
On to `Cc1nc(-c2cc(S(=O)(=O)N3CCC(Cc4ccccc4)CC3)c(C)s2)sc1C`, for which the max activity is 9.1% [at 0.16 µM].
With `CCOc1ccccc1-c1nc(CSc2nc3c(c(=O)[nH]2)CN(CCOC)CC3)c(C)o1` the figure was 20.2% [at 10 µM]; with `CCc1nc(OCC(=O)Nc2ccccc2F)c2ccccc2n1`, 12.8% [at 10 µM].
Next, `COc1ccc(NC(=O)CN2CCC3(CC2)N=C(c2cccc(F)c2)C(=O)N3)cc1Cl`: 18.3% [at 5 µM]; `Cc1ccc(CSC2=Nc3ccccc3C3=NC(CC(=O)NC4CCCCC4)C(=O)N23)c(C)c1` (stereo unspecified): 15.1% [at 5 µM].
For the molecule `O=C(CN1CCC2(CC1)N=C(c1ccc(F)cc1)C(=O)N2)Nc1ccccc1C(F)(F)F`, the max activity was 7.82% [at 10 µM].
`O=C(COc1ccccc1Cl)Nc1cncc(-c2nc3ccccc3o2)c1`: the max activity was -6.28% [at 2.6 µM].
Next, `COc1ccc(N(Cc2nc(-c3cccc(C)c3)oc2C)S(=O)(=O)c2ccc(C)cc2)cc1`: -7.34% [at 1.35 µM].
Regarding `COc1cccc(N(Cc2nc(-c3ccccc3)oc2C)S(=O)(=O)c2ccccc2)c1`, the max activity was -4.33%.
Next, `COc1cccc(N(Cc2nc(-c3cccc(Cl)c3)oc2C)S(=O)(=O)c2ccccc2)c1`: 9.67% [at 0.68 µM]; `COc1ccc(N(Cc2nc(-c3cccc(C)c3)oc2C)S(=O)(=O)c2ccc(OC)cc2)cc1`: -8.14% [at 0.35 µM].
Regarding `COc1ccc(N(Cc2nc(-c3cccc(Cl)c3)oc2C)S(=O)(=O)c2ccc(OC)cc2)cc1`, the max activity was -8.48% [at 2.6 µM].
With `COc1ccc(CC(=O)N2CCC3(CC2)Nc2cc(F)ccc2-n2cccc23)cc1OC` the figure was 6.12% [at 2.6 µM]; with `COc1ccc(-c2nc3c(s2)CN(S(=O)(=O)c2ccc(C(C)C)cc2)CC3)cc1`, 10.1% [at 0.16 µM].
Turning to `CCCN1CCc2nc(SCc3nc(-c4ccc(OCC)c(OC)c4)oc3C)[nH]c(=O)c2C1`, the max activity is 28.6% [at 0.16 µM].
With `Cc1ccc(-c2coc(-c3ccc(NC(=O)Nc4ccc(F)cc4)cc3)n2)cc1` the figure was 8.43% [at 10 µM]; with `Cc1c(-c2n[nH]c(=S)n2-c2ccccc2)sc2nc3n(c(=O)c12)CCC3`, -9.68% [at 0.16 µM].
Next, `CCc1cccc(NC(=O)COc2nc(CC)nc3ccccc23)c1`: -10.7% [at 10 µM]; `Cn1c(=O)c(C(=O)Nc2ccccc2)cc2cccnc21`: 14.2% [at 2.6 µM]; `Cn1cccc1C(=O)Nc1ccc2c(c1)CCC(=O)N2`: 85.5%.
As for `Cc1nc(OCC(=O)NCc2ccccc2)c2ccccc2n1`, the max activity is 19.6% [at 0.16 µM].
With `CCc1nc(OCC(=O)Nc2ccccc2Cl)c2ccccc2n1` the figure was -7.29% [at 1.35 µM]; with `Cc1nc(C)c(C(=O)N2CCCC2c2nc(-c3ccc(F)cc3F)no2)s1` (stereo unspecified), 25.6% [at 10 µM].

The values above are taken from PubChem BioAssay AID1259418 (Broad Institute, 2018).
